Screens deposited in PubChem BioAssay by National Center for Advancing Translational Sciences (NCATS).
TGFb SMAD3 inh: qHTS for Inhibitors of TGF-b | Potency, µM (highest dose often 46.1 µM), usual class: inhibitors | HepG2 CAGA-GFP TGF-b/SMAD3 reporter, GFP fluorescence, 18 h; TGF-beta stimulated, 500 pg/mL final | actives 1.2% (n = 410,000); note: nearly all actives have a fitted effect of over 65% in size
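Inhibition was scored as loss of TGF-beta-induced (500 pg/mL final, 18 hours, 37 degrees C) GFP in HEPG2 cells carrying a CAGA-GFP reporter, in DMEM with 1% FBS. Well GFP was summed per cell; Activity was normalised to unstimulated and stimulated DMSO wells, then concentration-response fitting.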
HT1080-NT tox: qHTS for induction of synthetic lethality in tumor cells producing 2HG: qHTS for the HT-1080-NT fibrosarcoma cell line | Potency, µM (doses to about 46.1 µM), most hits filed as cytotoxic | HT-1080-NT fibrosarcoma viability, CellTiter-Glo ATP luminescence, 48 h | actives 1.6% (n = 360,000);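 note: NT is the 2HG producing partner of a matched IDH1 knockdown line; nearly all actives have a fitted effect of over 55% in size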
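HT-1080-NT fibrosarcoma cells (2HG-overproducing), 750 cells/well in RPMI with 5% FBS, dosed after 2 h and incubated 48 h at 37C. CellTiter-Glo luminescence normalized to DMSO and no-cell wells; concentration-response curves fitted and classed.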
HT1080 IDH1KD tx: qHTS for induction of synthetic lethality in tumor cells producing 2HG: qHTS for the HT-1080-IDH1KD cell line; AID 686971, 2013; actives 2% (n = 360,000); HT-1080 IDH1 knockdown viability, ATP luminescence, 48 h; Potency, µM (doses to about 46.1 µM), usual class: cytotoxic
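Knockdown cells (IDH1KD HT-1080) received compounds 2 h after plating at 750 cells/well and were kept 48 h at 37 °C in 5% FBS RPMI. A CellTiter-Glo luminescence read gave % activity for curve fitting.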
HepG2 viability: qHTS for Inhibitors of TGF-b: Cytotox Counterscreen; Potency, µM (series often up to 46.1 µM), actives largely listed as cytotoxic; actives 0.76% (n = 410,000); HepG2 CAGA-GFP viability, ATP luminescence, 18 h
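CellTiter-Glo luminescence gave cytotoxicity after 18 hours at 37 degrees C. The cells were HepG2 CAGA-GFP in 1% FBS DMEM, stimulated with 500 pg/mL TGF-beta after compound addition. %Activity was normalised to no-cell wells (complete cell-killing) and DMSO (no toxicity), and curves were fitted and classified.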
ATXN2 expr inh: Primary qHTS for Inhibitors of ATXN expression; HEK-293 ATXN2-luciferase reporter, luminescence, 24 h; Potency, µM (highest dose often 57 µM), hits mostly inhibitors; actives 0.72% (n = 360,000); AID 1745845, 2022; note: nearly all actives have a fitted effect of over 55% in size
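qHTS (up to 57 uM final) was run with 24 h compound exposure of reporter cells at 37 °C. Each well was multiplexed: SteadyGlo luminescence measured ATXN2-luciferase expression after a fluorogenic Gly-Phe-AFC viability readout (25 uM final).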
ATXN viability: Viability Counterscreen for Primary qHTS for Inhibitors of ATXN expression. S2 cells (HEK-293 line with an ATXN2-luciferase reporter) viability, CellTiter-Fluor protease fluorescence, 24 h. AID 651635, 2014. Potency, µM (highest dose often 56.7 µM), usual class: cytotoxic. actives 0.49% (n = 400,000); note: nearly all actives have a fitted effect of over 40% in size
Each line names hits and unclear results; the compound was inactive in the other large screens; ! = repeats disagree. An excerpt weighted towards active compounds, which were near 3.8% of everything screened. Calls come from the whole dose curve; as a rule, active = well fitted curve in the direction sought with a large enough effect; inconclusive = small, poorly fitted or top-dose-only effect, or another doubt; inactive = no such curve, though single readings can be large; an effect the other way counts as inactive or inconclusive.

COc1ccc(N(C(=O)c2ccccc2C)S(=O)(=O)c2cccs2)cc1	HT1080-NT tox 0.92µM, HT1080 IDH1KD tx 0.92µM
CC(NC(=O)CCc1nnc(-c2ccc(-c3ccccc3)cc2)o1)c1nc2ccccc2[nH]1 (stereo not drawn)	ATXN2 expr inh 3.8µM
COc1ccc(CC(=O)Nc2nc(-c3ccc(F)c(F)c3)cs2)cc1	TGFb SMAD3 inh inconclusive, HT1080-NT tox 18µM, HT1080 IDH1KD tx inconclusive, ATXN2 expr inh inconclusive
COc1ccc2ccccc2c1-c1sc(Nc2ccccc2)n[n+]1-c1ccc(F)cc1	TGFb SMAD3 inh inconclusive, HT1080-NT tox inconclusive, HT1080 IDH1KD tx inconclusive, HepG2 viability 11µM, ATXN2 expr inh 28µM, ATXN viability 28µM
C[C@@H]1C(=O)O[C@H]2CC34[C@H]5C[C@@H](C(C)(C)C)C36[C@H](OC(=O)[C@@H]6O)O[C@@]4(C(=O)O5)[C@]21O (stereo partly drawn)	none (no result: TGFb SMAD3 inh, HT1080-NT tox, HT1080 IDH1KD tx, HepG2 viability, ATXN viability)
COc1ccc(C(c2c(C)[nH]n(-c3ccccc3)c2=O)c2c(C)[nH]n(-c3ccccc3)c2=O)cc1OC	ATXN viability inconclusive
N#Cc1nc(N)nc(N2CCCCC2)n1	TGFb SMAD3 inh inconclusive (no result: HT1080-NT tox, HT1080 IDH1KD tx, ATXN2 expr inh, ATXN viability)
CC1C(=O)N(Cc2cn(CCC3OCCO3)nn2)CCS(=O)(=O)N1Cc1ccc(-c2ccc(Cl)cc2)cc1 (stereo not drawn)	TGFb SMAD3 inh inconclusive, HT1080-NT tox inconclusive, HT1080 IDH1KD tx inconclusive, ATXN2 expr inh inconclusive, ATXN viability 32µM
CCOc1ccc(CN(CCc2ccc3c(c2)OCO3)Cc2cc(OC)c(OC)cc2OC)cc1	TGFb SMAD3 inh 11µM (no result: HT1080-NT tox, HT1080 IDH1KD tx, ATXN2 expr inh, ATXN viability)
Cc1ccc(C)c(-n2nnnc2Sc2nnnn2-c2ccccc2)c1	TGFb SMAD3 inh inconclusive, HT1080-NT tox inconclusive, HT1080 IDH1KD tx 16µM, ATXN2 expr inh inconclusive, ATXN viability inconclusive
C[C@@H](NCCCn1cnc2c(OCc3ccccc3)ncnc21)c1cccc2ccccc12	TGFb SMAD3 inh inconclusive, HT1080 IDH1KD tx inconclusive, HepG2 viability 14.1µM, ATXN2 expr inh inconclusive, ATXN viability inconclusive
COc1ccccc1/C=C/c1ccc2ccccc2n1	none (no result: HT1080-NT tox, HT1080 IDH1KD tx, ATXN2 expr inh, ATXN viability)
CC(C)CC(=O)NC(NC(=S)Nc1sc2c(c1C#N)CCCC2)C(Cl)(Cl)Cl (stereo not drawn)	TGFb SMAD3 inh 16µM, HT1080-NT tox inconclusive, HT1080 IDH1KD tx inconclusive, ATXN2 expr inh inconclusive
COc1ccc(NS(=O)(=O)c2ccc(Cl)c(N)c2)cc1Br	TGFb SMAD3 inh inconclusive
CCCN(CCC)c1nc(N)nc(C#N)n1	none (no result: HT1080-NT tox, HT1080 IDH1KD tx, ATXN2 expr inh, ATXN viability)
CNC1[C@H](O)C(O[C@@H]2C(O)C(O[C@H]3O[C@H]([C@@H](C)NC)CC[C@H]3N)[C@@H](N)C[C@H]2N)OC[C@]1(C)O (stereo partly drawn)	none (no result: TGFb SMAD3 inh, HT1080-NT tox, HT1080 IDH1KD tx, HepG2 viability, ATXN viability)
C/C=C1\COC(C(=O)NCCN2CCOCC2)(C(F)(F)F)C=C1C=C1CCCCC1 (stereo not drawn)	TGFb SMAD3 inh inconclusive (no result: HT1080-NT tox, HT1080 IDH1KD tx, ATXN2 expr inh, ATXN viability)
COc1cc(CNC(C)C23CC4CC(CC(C4)C2)C3)ccc1OCC(=O)NC(C)(C)C (stereo not drawn)	TGFb SMAD3 inh inconclusive, HT1080-NT tox inconclusive, HT1080 IDH1KD tx 23µM, ATXN viability inconclusive
O=C(Nc1ccccc1Cl)C1C(c2ccccc2)C1(Cl)Cl (stereo not drawn)	TGFb SMAD3 inh inconclusive (no result: ATXN2 expr inh, ATXN viability)
COc1ccc(CNC(=O)c2ccc(N3CCCC3)c(NC(=O)NCc3ccc(F)cc3)c2)cc1	TGFb SMAD3 inh inconclusive, ATXN viability inconclusive (no result: HT1080-NT tox, HT1080 IDH1KD tx)
CCOc1cc(/C=N/NC(N)=O)cc(Br)c1OCc1ccccc1F	none
Cn1cc(C2=C(c3cn(CCCSC(=N)N)c4ccccc34)C(=O)NC2=O)c2ccccc21	TGFb SMAD3 inh 0.71µM, HepG2 viability 2µM (no result: HT1080-NT tox, HT1080 IDH1KD tx, ATXN2 expr inh, ATXN viability)
O=C(Nc1ccc2c(c1)OCO2)c1cc(C2CCCN(C(=O)CCc3ccccc3)C2)on1 (stereo not drawn)	HT1080 IDH1KD tx inconclusive, ATXN viability inconclusive
COc1ccc(OC2CCN(S(=O)(=O)c3ccc(OC)c(OC)c3)CC2)cc1	HepG2 viability 11.2µM, ATXN2 expr inh inconclusive
Cc1ccc2nc(NCc3ccco3)c(C=NCc3ccco3)c(=O)n2c1	none
CCc1c(C)nc2ncnn2c1NCCc1ccc(OC)c(OC)c1	TGFb SMAD3 inh inconclusive
O=C(Nc1ccc2c(c1)OCO2)c1cc(C2CCCN(C(=O)CCCc3ccccc3)C2)on1 (stereo not drawn)	HT1080-NT tox 16.4µM, HT1080 IDH1KD tx inconclusive
CC[N+](CC)(CC)CCOC(=O)C(C1CCCC1)C1CCCC1	none (no result: TGFb SMAD3 inh, HT1080-NT tox, HT1080 IDH1KD tx, HepG2 viability)
C#CCn1c(=NC(=O)c2cc(-c3cccs3)nc3ccccc23)sc2cc(S(N)(=O)=O)ccc21	HT1080-NT tox inconclusive, HT1080 IDH1KD tx 26µM
CC[C@@H](C(=O)[C@@H](C)[C@@H](O)[C@H](C)CCc1ccc(C)c(O)c1C(=O)O)[C@H]1O[C@](CC)([C@H]2CC[C@](O)(CC)[C@H](C)O2)C[C@@H]1C	TGFb SMAD3 inh 10µM, HT1080-NT tox 1.6µM, HT1080 IDH1KD tx 6.5µM, ATXN2 expr inh 20µM, ATXN viability 13µM
CCNc1ccc(Br)cc(C(=O)/C=C/c2ccccc2Cl)c1=O	HT1080-NT tox inconclusive, HT1080 IDH1KD tx 13µM, ATXN2 expr inh 20µM, ATXN viability inconclusive
CCOc1ccc(-c2nonc2NC(=O)c2oc3ccc(Br)cc3c2C)cc1	none (no result: HT1080-NT tox, HT1080 IDH1KD tx, ATXN2 expr inh, ATXN viability)
O=C(c1cccnc1)C1CCCN(Cc2ccc3c(c2)CN(C(=O)c2cccc(Cl)c2)CCO3)C1 (stereo not drawn)	none (no result: TGFb SMAD3 inh, HT1080-NT tox, HT1080 IDH1KD tx, HepG2 viability, ATXN2 expr inh)
Clc1ccc(-c2nc3ccc(Br)cn3c2Cc2cccc(Cl)c2)cc1	TGFb SMAD3 inh inconclusive, HT1080-NT tox inconclusive, HT1080 IDH1KD tx 15µM, ATXN viability inconclusive
Cc1ccc(NC(=O)c2ccc([N+](=O)[O-])o2)cc1C	TGFb SMAD3 inh inconclusive, HT1080-NT tox 25.9µM, HT1080 IDH1KD tx 13µM, ATXN viability inconclusive
CCOC(=O)c1ccc(NC(=O)NC2=NCCS2)cc1	HT1080-NT tox 2.6µM, HT1080 IDH1KD tx 2.3µM (no result: ATXN2 expr inh)
CCc1ccccc1NC(=O)c1ccc(CN2CCC(Cc3ccccc3)CC2)cc1	TGFb SMAD3 inh inconclusive, HT1080-NT tox 21µM, HT1080 IDH1KD tx inconclusive
COc1ccc(OCC(=O)NC(=S)Nc2ccc3c4c(cccc24)CC3)cc1	none
